Measured values taken from PubChem BioAssay (NCI).
Compounds without any hit were thinned out: in the full panel of roughly 79,000, 15% have a hit. The source made the active and inactive calls. No stated cut-off is given here; in the data, active means growth inhibition above about 70%; inactive means the rest.

Experiments:
[1] = NCI Yeast Anticancer Drug Screen. Data for the rad50 strain (AID 155);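 further: 0% = growth of vehicle-only cultures of the same strain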; conditions: S. cerevisiae rad50 strain growth inhibition; at 50.0 µM; stronger effect = higher value
Method in brief: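 DNA repair mutant yeast, compound exposure, growth read-out; inhibition is taken relative to vehicle.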

[2] = NCI Yeast Anticancer Drug Screen. Data for the mec2-1 strain (AID 157); conditions: S. cerevisiae mec2-1 strain, at 50.0 µM, stronger effect = higher value
Method in brief: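 Readout is yeast growth inhibition, normalised to vehicle-treated controls, in the mec2-1 strain exposed to compound.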

[3] = NCI Yeast Anticancer Drug Screen. Data for the sgs1 mgt1 strain (AID 161);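 further: 0% = growth of cultures given vehicle only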; conditions: S. cerevisiae sgs1 mgt1 strain, at 50.0 µM, stronger effect = higher value
Method in brief: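 Growth of a repair-deficient yeast mutant was monitored after compound treatment and expressed as inhibition relative to vehicle-treated cultures.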

[4] = NCI Yeast Anticancer Drug Screen. Data for the cln2 rad14 strain (AID 165);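 further: 0% = growth equal to vehicle treated cultures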; conditions: S. cerevisiae cln2 rad14 strain, at 50.0 µM, stronger effect = higher value
Method in brief: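 Relative to vehicle controls, growth inhibition of compound-treated cln2 rad14 yeast was recorded.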

[5] = NCI Yeast Anticancer Drug Screen. Data for the bub3 strain (AID 167); conditions: S. cerevisiae bub3 mutant strain, at 50.0 µM, stronger effect = higher value
Method in brief: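 In this screen, a yeast mutant lacking normal mitotic checkpoint function is challenged with compound. Relative growth versus vehicle gives the inhibition value.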

[6] = NCI Yeast Anticancer Drug Screen. Data for the mlh1 rad18 strain (AID 175); conditions: S. cerevisiae mlh1 rad18 strain growth inhibition; at 50.0 µM; stronger effect = higher value
Method in brief: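 Test agents were incubated with a yeast strain of defined genotype (DNA damage repair defect). Inhibition of growth was derived by comparison with vehicle-exposed cultures.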

Measured: growth inhibition

N#CC(CC(=O)c1ccccc1)c1ccccc1 (stereo unspecified)
inactive: [1] -10.3% | [2] 4.95% | [3] -18.9% | [4] -28.9% | [5] -14.3% | [6] -7.05%

O=C(Nc1ccc([N+](=O)[O-])cc1)N1CCOCC1
inactive: [1] 4.8% | [2] -17.8% | [3] 21.5% | [4] -1.25% | [5] 25.2% | [6] 15.2%

N#Cc1c2c(c(=S)n(-c3ccc(Cl)cc3)c1N)CCCC2
inactive: [1] -4.4% | [2] -3.35% | [3] -5.8% | [4] 1.75% | [5] 6.85% | [6] -7.2%

[NH-]C(CC(N)=O)C(=O)O.[NH-]C(CC(N)=O)C(=O)O.[Zn+2] (stereo unspecified)
inactive: [1] -3.15% | [2] -2.05% | [3] -3.9% | [4] -18.1% | [5] -2.75% | [6] 5.25%

CC12CC3CC(C)(C1)CC(CN=C(N)CS)(C3)C2
active: [1] 98.9% | [2] 99.5% | [3] 99.5% | [4] 99.2% | [5] 99.2% | [6] 99.3%

CCCCCC(O)c1ccccc1 (stereo unspecified)
inactive: [1] 22.7% | [2] -15.1% | [3] 11.2% | [4] -6.8% | [5] -7.1% | [6] 17.5%

CC1c2c(ccc3c2CCC=C3)CCC1CC1=CCCc2ccc3ccccc3c21 (stereo unspecified)
inactive: [1] 6.7% | [2] -1.6% | [3] 1.1% | [4] -13.3% | [5] 0.1% | [6] 9.85%

O=C(Nc1cccc(Cl)c1)c1ccc(Cl)cc1
inactive: [1] 2.95% | [2] 24.2% | [3] 7.75% | [4] -12.9% | [5] 26.7% | [6] 4.3%

CCOC(=O)C1CC(CCl)OC1=O (stereo unspecified)
inactive: [1] -3.65% | [2] 7.1% | [3] 2.1% | [4] -22.9% | [5] 0.6% | [6] 3.95%

Cc1c(-c2ccc3c(c2)OCO3)sc(N)c1C#N
inactive: [1] 5% | [2] -15.5% | [3] 12.2% | [4] 4.25% | [5] 20.6% | [6] -7.75%

CC(C)(C)OC(=O)N(CCCN)CCCCN
inactive: [1] -7.65% | [2] -9.75% | [3] -40.5% | [4] -21.4% | [5] -32% | [6] -53.9%

C=C(C)C(=O)OC1C/C(CO)=C\C(O)C/C(C)=C/C2OC(=O)C(=C)C21 (stereo unspecified)
inactive: [1] 55% | [2] 31.1% | [3] 33.7% | [4] 48% | [5] 41.5% | [6] -46.7%

CC(=O)Oc1ccc(Nn2c3ccccc3c3ccccc32)c(C)c1
inactive: [1] 56.6% | [2] 47.9% | [3] 36.1% | [4] 54.6% | [5] 41.4% | [6] 43%

CC(C)(Oc1ccccc1)C(=O)Sc1c(-c2ccccc2)c(=O)n(-c2ccccc2)c(=S)n1-c1ccccc1
inactive: [1] 13.2% | [2] -14.8% | [3] -15.3% | [4] -5.4% | [5] -13.2% | [6] -6.95%

Cc1ccc(-n2cc(-c3ccc(Cl)cc3)c3c(=N)n(N)cnc32)cc1
inactive: [1] -12.2% | [2] -14.2% | [3] 49.8% | [4] 26.2% | [5] 16.8% | [6] 47%

CC(C)(C)OC(=O)NC(Cc1ccccc1)NC(=O)NC(=O)OCc1ccccc1 (stereo unspecified)
inactive: [1] -25.3% | [2] -9.85% | [3] -6.45% | [4] -0.65% | [5] -13.8% | [6] -27.1%

BrCCCC1CCCCC1
inactive: [1] -23.6% | [2] -41.7% | [3] -13.2% | [4] 2.1% | [5] -14.6% | [6] -14.7%

C[N+](C)(C[Si](C)(C)C)C1CCCCCCCCCCC1
inactive: [1] 11.4% | [2] 1.3% | [3] -8.8% | [4] -10.9% | [5] 14.1% | [6] 22.2%

CN(CC(=O)O)Cc1ccccc1
inactive: [1] 9.5% | [2] 19.4% | [3] 10.5% | [4] -13.9% | [5] 9.35% | [6] 3.3%

CC12CCCCC1C(C(C)(C)OC(=O)c1ccc([N+](=O)[O-])cc1)CC2 (stereo unspecified)
inactive: [1] 15% | [2] 8.2% | [3] 17.4% | [4] -8.85% | [5] 12.6% | [6] 21.1%

S=c1[nH]nc(-c2ccccc2)n1/N=C\c1ccc(-c2ccc(Cl)cc2)o1
inactive: [1] 6.4% | [2] -21.5% | [3] -0.7% | [4] 14.8% | [5] -2.35% | [6] 5.5%

CC[N+](C)(CC)CCOC(=O)C(C1=CCCCC1)C1(O)CCCCC1 (stereo unspecified)
inactive: [1] 3.05% | [2] -15.8% | [3] -27.5% | [4] -48.9% | [5] 2.5% | [6] -16.6%

CCCCOc1ccccc1C(=O)OC
inactive: [1] 23.9% | [2] 5.55% | [3] 21.8% | [4] -0.6% | [5] 9.4% | [6] 18.5%

O=C1CSCN1N1CSCC1=O
inactive: [1] -5.85% | [2] 3.1% | [3] 7.85% | [4] -4.35% | [5] 8.95% | [6] 18.8%

O=[N+]([O-])c1ccc(N/N=C/c2ccc(CO)cc2)c([N+](=O)[O-])c1
inactive: [1] 4% | [2] -5.65% | [3] 18.1% | [4] -13.9% | [5] 6.1% | [6] 17.2%

CC(=O)OC(CC1(C)C(C)CCC23COC(=O)C2=CCCC31)c1ccoc1 (stereo unspecified)
inactive: [4] 63.5%
active: [1] 87.3% | [2] 82.2% | [3] 85.7% | [5] 81.2% | [6] 82%

O=C(O)C(=C\c1ccccc1)/C(=C\c1ccccc1)C(=O)OCc1ccccc1
inactive: [1] 16.9% | [2] 5.3% | [3] 19.9% | [4] -0.4% | [5] 47.5% | [6] 8.4%

NCCn1[nH]c(=O)c2ncccc2c1=O
inactive: [1] -59% | [2] -27.6% | [3] -4.45% | [4] -49.1% | [5] -6.6% | [6] -14.9%

COc1ccccc1NC(=O)C(Cc1ccccc1)NC(C)=O (stereo unspecified)
inactive: [1] 25.2% | [2] 3.7% | [3] -1.85% | [4] -51.5% | [5] 8.2% | [6] 2.65%

O=[N+]([O-])c1ccc2c(Cl)c3ccccc3nc2c1
inactive: [1] 20.1% | [2] 24.1% | [3] 2% | [4] 17.6% | [5] 34.2% | [6] 16.6%

O=[N+]([O-])c1ccc(C2SCc3nc4ccccc4n32)cc1 (stereo unspecified)
inactive: [1] 3.4% | [2] -14.2% | [3] 49.1% | [4] 15.2% | [5] 23.1% | [6] -2.65%

N#CC(c1ccc(Cl)cc1)c1ccc(N(CCO)CCO)cc1 (stereo unspecified)
inactive: [1] 9.4% | [2] 1.25% | [3] 2.75% | [4] 5.85% | [5] -12.1% | [6] 13.8%

C=C1C(=C)C2C=CC1C1C3C(c4ccccn4)=NN=C(c4ccccn4)C3C21 (stereo unspecified)
inactive: [1] 54.4% | [2] 66.2% | [3] 68.8% | [5] 66.6% | [6] 62.5%
active: [4] 74.5%

Cc1ccc(N=Nc2c(O)c(S(=O)(=O)O)cc3cc(S(=O)(=O)O)ccc23)c(C)c1
inactive: [1] 8.55% | [2] -19.6% | [3] -13.8% | [4] 6.3% | [5] -14% | [6] 2.55%

CSc1n[nH]c(=O)c2nc[nH]c12
inactive: [1] -9.3% | [2] -9.2% | [3] 0.55% | [4] -34.5% | [5] 7.75% | [6] -5.2%

c1cc(Cc2ccsc2)cs1
inactive: [1] -8.2% | [2] 4.1% | [3] -4.5% | [4] -7.1% | [5] -11.7% | [6] -10.8%

Cc1ccc(NC(=O)c2cc3cc(N=Nc4ccc(Br)cc4)ccc3oc2=O)cc1
inactive: [1] 16% | [2] 28.1% | [3] 12.4% | [4] 23.1% | [5] 3.05% | [6] 15.8%

Nc1nnnn1C(=O)NCCCl
inactive: [1] -6.55% | [2] 0.6% | [3] -6.45% | [4] -24.8% | [5] -20.4% | [6] -5.25%

S=C(c1ccccc1)N1CCCCC1
inactive: [1] 8% | [2] -1.7% | [3] 0.45% | [4] -23.4% | [5] 16.3% | [6] 4.05%

O=C(Nc1ccc(Cl)cc1)c1ccc(Cl)c(Cl)c1
inactive: [1] -1.6% | [2] 14.8% | [3] 7.1% | [4] -8.6% | [5] 11.8% | [6] -9.6%

CC(C)=CCC/C(C)=C/Cn1c(=O)cc[nH]c1=O
inactive: [1] 10.7% | [2] -6.9% | [3] -15.8% | [4] -107% | [5] 2.15% | [6] -0.1%
